# L3MBTL1 inh – inhibitors of human L3MBTL1. Q9Y468. AlphaScreen L3MBTL1–H3K9me1 peptide binding. Potency, µM (series often up to 57.1 µM), for the others: at the highest dose activity, negative = inhibition, most hits filed as inhibitors. 230,000 tested, 0.66% active. AID 485360; note: potency is the fitted concentration of half-maximal effect; % is set by controls: 0 for no effect and ±100 for the full control effect; nearly all actives have a fitted effect of over 60% in size
#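 L3MBTL1 50 nM + b-AHA-H3(1-15)K9me1 75 nM, 30 min RT; compound added, 30 min RT; streptavidin donor/Ni-chelate acceptor beads 10 ug/mL each final, 30 min RT dark; AlphaScreen read.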
# JMJD2A Tudor inh – inhibitors of human JMJD2A Tudor domain | O75164 | AlphaScreen JMJD2A-Tudor / H3K4me3 peptide binding | Potency, µM (doses to about 114 µM), for inactives: at the top dose activity change, negative = inhibition, most hits filed as inhibitors | 390,000 tested, 4.4% active | AID 504339; note: potency is the fitted concentration of half-maximal effect; % is set by controls: 0 for no effect and ±100 for the full control effect; nearly all actives have a fitted effect of over 50% in size
# Target sequence (O75164 whole entry, looked up, the tested form may be a part): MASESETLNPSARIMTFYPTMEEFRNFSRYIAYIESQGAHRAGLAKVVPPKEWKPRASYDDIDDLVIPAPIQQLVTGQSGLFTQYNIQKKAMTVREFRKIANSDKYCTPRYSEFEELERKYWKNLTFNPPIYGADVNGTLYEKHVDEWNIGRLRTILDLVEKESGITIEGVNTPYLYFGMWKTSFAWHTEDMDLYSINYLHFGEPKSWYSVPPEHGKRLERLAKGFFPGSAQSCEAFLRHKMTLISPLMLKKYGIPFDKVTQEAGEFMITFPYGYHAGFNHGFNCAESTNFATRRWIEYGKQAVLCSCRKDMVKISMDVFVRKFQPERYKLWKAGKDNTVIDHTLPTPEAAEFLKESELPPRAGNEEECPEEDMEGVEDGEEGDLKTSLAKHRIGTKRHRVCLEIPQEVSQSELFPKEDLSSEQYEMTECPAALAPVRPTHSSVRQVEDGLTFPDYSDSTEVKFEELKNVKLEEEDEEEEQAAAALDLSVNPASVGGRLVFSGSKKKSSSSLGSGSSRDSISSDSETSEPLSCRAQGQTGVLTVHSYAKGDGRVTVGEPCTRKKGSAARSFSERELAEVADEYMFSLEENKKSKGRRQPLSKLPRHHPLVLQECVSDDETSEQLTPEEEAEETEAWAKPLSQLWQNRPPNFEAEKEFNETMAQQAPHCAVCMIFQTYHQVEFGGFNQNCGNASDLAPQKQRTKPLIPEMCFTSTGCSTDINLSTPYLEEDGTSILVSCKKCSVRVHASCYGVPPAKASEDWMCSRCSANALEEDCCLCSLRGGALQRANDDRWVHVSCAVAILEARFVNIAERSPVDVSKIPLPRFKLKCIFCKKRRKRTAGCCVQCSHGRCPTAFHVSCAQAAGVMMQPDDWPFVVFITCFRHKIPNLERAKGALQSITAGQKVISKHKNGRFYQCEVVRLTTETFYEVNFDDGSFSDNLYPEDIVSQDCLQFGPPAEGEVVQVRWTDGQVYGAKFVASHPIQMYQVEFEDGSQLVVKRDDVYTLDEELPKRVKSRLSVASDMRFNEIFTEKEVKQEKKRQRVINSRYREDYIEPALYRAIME
# BAZ2B block – inhibitors of human BAZ2B bromodomain; 360,000 tested, 4.4% active; Potency, µM (titrated, usually from 114 µM), for the others: top-dose activity change, negative = inhibition, usual class: inhibitors; Q9UIF8; AlphaScreen BAZ2B-H3K14Ac peptide displacement; note: potency is the fitted concentration of half-maximal effect; % is set by controls: 0 for no effect and ±100 for the full control effect; nearly all actives have a fitted effect of over 60% in size
#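 BAZ2B 50 nM plus b-H3(5-23)K14Ac 50 nM, PBS pH 7.4/0.01% Tween-20, 30 min RT; compound added (max 110 uM), 30 min RT; streptavidin donor/Ni-chelate acceptor beads 10 ug/mL final, 20 min dark; AlphaScreen read.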
# HP1b chromo inh – inhibitors of HP1-beta chromodomain binding to methylated histone tails; P83916; AlphaScreen HP1-beta / biotin-H3K9me3 peptide binding; Potency, µM (top dose mostly 114 µM), inactives show at the top dose activity change, negative = inhibition, most hits filed as inhibitors; 390,000 tested, 0.56% active; AID 540317; note: potency is the fitted concentration of half-maximal effect; nearly all actives have a fitted effect of over 70% in size
#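 AlphaScreen: HP1-beta (50 nM) preformed 30 min with biotin-H3(1-18)K9me3 peptide (50 nM) in PBS pH 7.4, 0.01% Tween-20. Compound added for 30 min at RT, then streptavidin donor/nickel chelate acceptor beads (10 ug/mL) for 30 min.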
# PI5P4K alpha inh – PI5P4K alpha (human) kinase inhibition; max response, %; PI5P4Kalpha enzyme, ADP-Glo luminescence, 60 min; stronger effect = lower value; AID 652105; 330,000 tested, 1.2% active; P48426; active = max response of -50% or lower; inconclusive = between -30% and -50%; inactive = -30% or higher; note: value at the top dose of about 77 µM; % is set by controls: 0 for no effect and ±100 for the full control effect
#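 Luminescence from ADP-Glo served as readout of PI5P4Kalpha activity in a qHTS format. Reaction: enzyme, substrate, compound, ATP at 5 microM final, 60 min at RT.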
# KDM4E inh – inhibitors of human JMJD2E histone demethylase | B2RXH2 | JMJD2E catalytic domain, FDH-coupled NADH fluorescence (FDH is formaldehyde dehydrogenase) | Potency, µM (series often up to 57.1 µM), inactives show at the highest dose activity change, negative = inhibition, usual class: inhibitors | 230,000 tested, 1.6% active; active = well fitted inhibition curve with a large enough effect, not every such curve was filed as active; inconclusive = small, poorly fitted or top-dose-only effect, or another doubt; inactive = no such curve, though single readings can be large or run the other way;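 note: potency is the fitted concentration of half-maximal effect; 0% = wells with enzyme and -100% = buffer wells without enzyme; nearly all actives have a fitted effect of over 50% in size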
# Starred values were filed as active, the others as inactive; ? = inconclusive; . = no result given; ! = a repeat was not active; [ ] = remark or other dose. A selection: hits, their analogues and other compounds. The true share with any hit is near 5.7%. Unless noted, calls come from the whole dose curve; as a rule, active = well fitted inhibition curve with a large enough effect; inconclusive = small, poorly fitted or top-dose-only effect; inactive = no such curve, though single readings can be large or run the other way.
SMILES,L3MBTL1 inh,JMJD2A Tudor inh,BAZ2B block,HP1b chromo inh,PI5P4K alpha inh,KDM4E inh
COc1ccc(/C=C2\SC(=S)N(NS(=O)(=O)c3ccccc3)C2=O)c(OC)c1,.,-25.8%,-20.9%,6.2%,-58.3*,.
C=CC[n+]1c(-c2ccc(Cl)cc2Cl)csc1Nc1ccc(NC(C)=O)cc1,-19.3%,28.2µM*,28.2µM*,?,2.5,9.7%
O=C(N1CCC(n2nc(-c3ccccc3)oc2=O)CC1)C1(c2ccc(Cl)cc2)CC1,.,-29.9%,-20.7%[57.1 µM],-4.1%[57 µM],11.4,.
O=C(/C=C/c1ccccc1)Nc1ccc2c(c1)C(=O)NC2=O,-5.8%,-15.6%,-6.3%,33.5%,7.5,?
Cc1ccc(S(=O)(=O)Cc2ccc(C(=O)O)o2)cc1,.,44.7µM*,50.1µM*,-68.3%,-25.7,-13.8%
Cc1ccc(N=Cc2cc(Cc3ccccc3Cl)cc([N+](=O)[O-])c2O)c(O)c1,.,14.1µM*,25.1µM*,?,-68.9*,17.8µM*
CC1(C)O[C@H]2[C@@H](O1)[C@@H](C(=O)Nc1cc(F)ccc1F)O[C@@H]1OC(C)(C)O[C@@H]12,.,-9.1%,3.8%,19.8%,.,.
CC(=O)NS(=O)(=O)c1ccc(NC(=O)c2ccccn2)cc1,-8.4%,?,50.1µM*,28.8%,4.1,-3.1%
COc1cc(C(=O)NC(=S)N(C)Cc2ccccc2)cc(OC)c1OC,-1.0%[11.4 µM],-26.1%,?,6.2%,-8.5,-2.3%
COc1ccc(C(=O)NC(=S)Nc2ccc(N3CCOCC3)cc2)cc1Cl,.,25.1µM*,22.4µM*,?,0.8,.
O=C(O)c1c[nH]c2ccc([N+](=O)[O-])cc2c1=O,.,79.4µM*,.,0.4%,2.2,.
CCn1c(=O)cc(OCC(=O)N(C)c2ccc(OC)cc2)c2ccccc21,.,-10.1%,89.1µM*,16.4%,.,.
Cn1c(C(=O)O)c(CC(=O)Nc2ccc(F)cc2F)c2ccccc21,-1.5%,-8.9%,-1.4%,9.3%,-1.3,-2.9%
CCN(CC)c1ccc(/C=N/NC(=S)NC)c(O)c1,.,44.7µM*,39.8µM*,?,3.6,?
CC(C)CNc1oc(-c2ccccc2Cl)nc1C#N,?,-22.4%,?,?,7.5,?
COc1ccccc1NS(=O)(=O)c1ccc(N/N=C/c2ccccc2OCC(=O)O)c([N+](=O)[O-])c1,.,56.2µM*,39.8µM*,?,-1.6,-8.6%
COc1ccc(OC)c(NC(=O)CSc2nnc(Cc3cccn3C)n2-c2ccc(F)cc2)c1,-8.6%,-34.5%,50.1µM*,0.6%,0.6,-3.0%
CCOC(=O)c1c(/N=C/c2cc(C)ccc2O)sc2c1CCN(C)C2,?,44.7µM*,?,?,1.2,?
CCOC(=O)C1=C(COC(=O)/C=C/c2ccc(OC)cc2)NC(=O)NC1C (stereo unspecified),-6.0%,-4.8%,3.1%,10.1%,2.3,.
COc1ccc(-c2noc(N3CCN(c4cccc(Cl)c4)CC3)n2)cc1OC,.,-8.6%,-11.8%,22.1%,.,.
N#Cc1nc(COc2ccccc2)oc1N1CCCCCC1,.,?,35.5µM*,?,-2.8,-0.7%
COc1cc(OC)cc(C(=O)Nn2cc(C(=O)Nc3ccccc3F)c3ccccc3c2=O)c1,-5.7%,-17.8%,-34.4%,10.3%,0.3,-11.2%
CC(C)CC(CSc1ccc(Br)cc1)N1CCN(C)CCC1=O (stereo unspecified),.,-18.6%,.,33.2%,.,.
O=C(NNC(=S)NC(=O)c1cccnc1)c1ccccc1,5.1%,?,4.5%[57.1 µM],0.9%,-14.0,22.2%
NCCc1c(C(=O)O)[nH]c2ccc([N+](=O)[O-])cc12,.,-10.3%[11.4 µM],-12.3%,-9.6%,-26.8,-2.7%
SMILES,L3MBTL1 inh,JMJD2A Tudor inh,BAZ2B block,HP1b chromo inh,PI5P4K alpha inh,KDM4E inh
Cc1cccc(NC(=O)CSc2nc(=O)n(Cc3cccnc3)c3c2CCC3)c1,.,-11.7%,9.8%,25.9%,.,.
Cc1ccc(C)c(-n2c(-c3csc(C)c3)n[nH]c2=S)c1,.,22.4µM*,-28.7%,-1.2%,.,-27.6%
O=C(COC(=O)c1ccc[nH]c1=O)Nc1cc(S(=O)(=O)N2CCCCC2)ccc1Cl,.,89.1µM*,15.5%,39.4%,0.7,?
O=C(COC(=O)c1cccs1)NCc1ccco1,?,35.5µM*,50.1µM*,50.1µM*,?,-1.2%
Clc1ccccc1OCCCn1ccnc1,-6.2%,17.8µM*,79.4µM*,?,-6.8,.
COc1cccc(-n2c(COc3ccc(C)cc3)nnc2SCC(N)=O)c1,1.8%,-15.1%,?,10.4%,.,-0.2%
COc1cccc(NC(=S)/C(=C(\[O-])c2ccc(C)c([N+](=O)[O-])c2)[n+]2ccccc2)c1,.,?,?,-22.4%,2.3,-0.8%
Cn1c(=O)c2ccccc2n2c(CCl)nnc12,.,-3.5%,-2.3%,25.7%,1.9,.
Cc1cc(=O)n2nc(N3CCCC(C(=O)NCc4ccco4)C3)sc2n1 (stereo unspecified),.,-7.4%,-0.2%,17.4%,4.1,-2.1%
CC(C)(C)OC(=O)C[C@@H]1C/C=C\C[C@H](CC(=O)N[C@H](CO)Cc2ccccc2)C(=O)N2CCC[C@H]2COC1=O,5.4%,-9.9%,.,61.5%,2.8,.
COc1ccc(N2CCN(C(=O)C(C)n3nc(C)c4sc5ccccc5c4c3=O)CC2)cc1 (stereo unspecified),.,-34.1%,-21.0%,2.6%,.,.
COc1cc(OC)cc(C(=O)Nc2nnc(NC(=S)Nc3ccccc3)s2)c1,0.6%,-15.8%,-33.2%,-10.9%,-54.6*,-5.9%
COc1ccc(-c2noc(CN(C(=O)C(C)Oc3ccc(C)cc3)C(C)C)n2)cc1 (stereo unspecified),.,-12.2%,0.3%,25.0%,.,.
COc1ccc2nc3cc(Cl)ccc3c(C#N)c2c1,-9.6%,-13.8%,-14.0%,-7.3%,4.0,?
Cc1ccc(S(=O)(=O)N2CCOCC2)cc1NC(=O)CSc1ccc(Cl)cc1,3.4%,-12.3%,7.5%,21.2%,-9.1,.
O=C(CCCC(=O)c1ccccc1)Nc1ccc(F)cc1,.,-15.9%,-1.3%,1.2%,1.2,.
CC(=O)N1CCN(c2ccccc2NC(=O)COc2cc(C)cc(C)c2)CC1,.,50.1µM*,-3.3%,4.8%,2.4,.
Cc1cccc(OCC(=O)NCC2(N3CCN(C)CC3)CCCCC2)c1,.,-12.9%,-8.9%,11.4%,.,.
COc1ccc(N2CSC3=C(C#N)C(c4cccs4)CC(=O)N3C2)cc1 (stereo unspecified),?,-11.9%,50.1µM*,9.2%,.,2.1%
Cc1ccc(NC(=S)NC(=O)/C=C/c2ccco2)c(O)c1,-10.2%,?,?,-32.2%,-53.8*,15.5%
COc1cccc(NC(=O)CSc2nnc(-c3cccc(OC(C)C)c3)n2N)c1,-3.6%,56.2µM*,4.0%,42.5%,-3.9,-0.4%
Cc1nnc(NC(=O)c2ccc(F)c(S(=O)(=O)N3CCOCC3)c2)s1,35.0%,-14.6%,.,16.6%,2.3,.

# Screening data as filed in PubChem.
